In PubChem BioAssay (NCI) one finds growth data, which are given here for 8 compounds.

Molecules are shown by their SMILES. Compounds without any hit were thinned out: in the full panel of roughly 83,000, 20% have a hit.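 Activity criterion: percent growth below 10, measured after cells in 96-well plates were exposed to a single compound concentration for 48 hours.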 Values without a mark were called inactive. Calls of active or inactive are those of the source.

Among the test systems are NCI-H23 lung; NCI-H226 lung; NCI-H322M lung; HOP-62 NSCLC; NCI-H460 lung; HOP-92 NSCLC; NCI-H522 lung; A549/ATCC NSCLC; 786-0 renal; COLO 205 colon; DU-145 prostate; K-562 leukemia; MALME-3M melanoma; MDA-MB-231 breast; SF-268 CNS; SF-295 CNS; SF-539 CNS; UACC-257 melanoma; M14 melanoma.
Common to all, as to experiment: NCI-60 one-dose screen, 48 h (100 = growth as untreated, 0 = no growth, -100 = all killed)
Details in all cases: 10 µM unless noted

As for `NC(=O)c1cccc(-c2ccccc2N2CCCCC2)c1`, the growth in the assay with NCI-H23 lung is 103%; with NCI-H226 lung it was 98.9%; in the assay with NCI-H322M lung it was 91%; with HOP-62 NSCLC, 99.5%; in the assay on NCI-H460 lung it was 108%; with HOP-92 NSCLC, 103%. The growth with NCI-H522 lung was 85.7%; with A549/ATCC NSCLC, 99.1%; in the assay with 786-0 renal, 85.3%; in the assay with COLO 205 colon, 121%; with DU-145 prostate it was 99.8%; in the assay with K-562 leukemia it was 85.1%. In addition, the growth with MALME-3M melanoma was 80.8%; in the assay with MDA-MB-231 breast, 100%; in the assay on SF-268 CNS, 94%; in the assay on SF-295 CNS it was 89.4%; with SF-539 CNS, 97.8%; in the assay with UACC-257 melanoma, 99.3%. Moreover, in the assay with M14 melanoma, the growth is 94.6%.

On to `COc1cc2nc(-c3ccc(-c4nn[nH]n4)cc3)[nH]c(=O)c2cc1OC`, for which the growth was 93.7% in the assay with NCI-H23 lung; 106% in the assay on NCI-H226 lung; 176% with NCI-H322M lung; 99.3% in the assay on HOP-62 NSCLC; 115% in the assay with NCI-H460 lung; 132% in the assay on HOP-92 NSCLC. Besides, the growth in the assay with NCI-H522 lung was 96.1%; in the assay with A549/ATCC NSCLC, 30.5%; in the assay on 786-0 renal it was 104%; with COLO 205 colon it was 117%; in the assay with DU-145 prostate it was 114%; with K-562 leukemia it was 109%. Also, the growth in the assay on MALME-3M melanoma was 215%; in the assay on MDA-MB-231 breast, 119%; in the assay with SF-268 CNS, 99.9%; in the assay with SF-295 CNS, 122%; with SF-539 CNS, 99.5%; in the assay with UACC-257 melanoma, 122%. Besides, the growth in the assay on M14 melanoma was 102%.

As to `O=C(O)CCCCCCCCCCCCCCC(=O)O`, the growth with NCI-H23 lung was 103%; in the assay on NCI-H226 lung it was 85.3%; in the assay on NCI-H322M lung, 100%; with HOP-62 NSCLC it was 99.1%; in the assay on NCI-H460 lung it was 110%; in the assay on HOP-92 NSCLC it was 85.1%. Moreover, the growth in the assay on NCI-H522 lung was 89.6%; in the assay with A549/ATCC NSCLC it was 90.5%; in the assay on 786-0 renal, 102%; with COLO 205 colon, 108%; in the assay on DU-145 prostate, 106%; with K-562 leukemia, 109%. Besides, the growth with MALME-3M melanoma was 101%; in the assay with MDA-MB-231 breast, 98.2%; in the assay with SF-268 CNS it was 98.9%; in the assay on SF-295 CNS it was 101%; in the assay with SF-539 CNS, 105%; in the assay on UACC-257 melanoma, 95.6%. Further, in the assay with M14 melanoma, the growth was 107%.

On to `CCN1C(=O)/C(=c2\sc3n(c2=O)NC2C(N=3)N(CC)C(=O)N2CC)c2ccccc21` (configuration not stated), for which the growth is 38.5% with NCI-H23 lung; 102% in the assay on NCI-H226 lung; 47% with NCI-H322M lung; 43.1% in the assay on HOP-62 NSCLC; 18% in the assay on NCI-H460 lung; 21.6% in the assay with HOP-92 NSCLC. Further, the growth with NCI-H522 lung was 15%; with A549/ATCC NSCLC, 38.9%; in the assay on 786-0 renal, 38.2%; with COLO 205 colon, 14.8%; in the assay on DU-145 prostate it was 17.8%; in the assay with K-562 leukemia it was 10.2%. Moreover, the growth is 36.7% with MALME-3M melanoma; 19.9% in the assay with MDA-MB-231 breast; 63.9% in the assay with SF-268 CNS; 16.4% in the assay with SF-295 CNS; -18.6% (active) in the assay on SF-539 CNS; 82.5% in the assay with UACC-257 melanoma. Also, in the assay on M14 melanoma, the growth was 38%.

For the compound `COc1ccc(C2CC(c3cccc(Nc4ccncc4)c3)=NN2c2ccc(Cl)cc2)cc1` (configuration not stated), the growth in the assay on NCI-H23 lung is 83%; in the assay with NCI-H226 lung, 88.8%; in the assay on NCI-H322M lung, 73.7%; in the assay on HOP-62 NSCLC, 25.3%; in the assay with NCI-H460 lung, -85.9% (active); in the assay on HOP-92 NSCLC, 51.5%. Moreover, the growth in the assay on NCI-H522 lung is -23% (active); in the assay on A549/ATCC NSCLC it was 35.9%; in the assay on 786-0 renal it was 102%; in the assay on COLO 205 colon, -65.9% (active); with DU-145 prostate it was 23.6%; with K-562 leukemia, 0.0732% (active). For the same compound, the growth is -49.9% (active) in the assay on MALME-3M melanoma; 40.6% in the assay with MDA-MB-231 breast; 62.1% with SF-268 CNS; 53.9% with SF-295 CNS; 76.4% with SF-539 CNS; 12.6% in the assay on UACC-257 melanoma. In addition, the growth in the assay with M14 melanoma is 100%.

As to `Nc1nc(N)nc(NCc2ccccc2)n1`, the growth was 97.1% in the assay on NCI-H23 lung; 95.4% with NCI-H226 lung; 95.4% in the assay on NCI-H322M lung; 105% in the assay on HOP-62 NSCLC; 109% in the assay with NCI-H460 lung; 108% in the assay on HOP-92 NSCLC. Also, the growth with NCI-H522 lung is 99.3%; with A549/ATCC NSCLC it was 101%; in the assay on 786-0 renal, 102%; in the assay on COLO 205 colon, 119%; with DU-145 prostate it was 112%; in the assay on K-562 leukemia it was 89.3%. In addition, the growth in the assay with MALME-3M melanoma was 108%; in the assay on MDA-MB-231 breast, 108%; with SF-268 CNS, 100%; in the assay on SF-295 CNS it was 100%; in the assay on SF-539 CNS, 100%; with UACC-257 melanoma, 110%. Moreover, the growth in the assay on M14 melanoma was 107%.

For the compound `ClCC1(Cn2cnc3c(Cl)nc(Cl)nc32)COC1`, the growth in the assay on NCI-H23 lung was 69.1%; in the assay with NCI-H226 lung, 87.7%; in the assay with NCI-H322M lung it was 100%; with HOP-62 NSCLC it was 103%; with NCI-H460 lung, 86.5%; with HOP-92 NSCLC, 73.1%. For the same compound, the growth in the assay on NCI-H522 lung is 71.9%; in the assay with A549/ATCC NSCLC it was 57.5%; in the assay on 786-0 renal it was 88.4%; in the assay with COLO 205 colon, 80.2%; in the assay with DU-145 prostate, 67.8%; with K-562 leukemia, 64.7%. Moreover, the growth in the assay on MALME-3M melanoma was 102%; in the assay on MDA-MB-231 breast, 80.4%; in the assay on SF-268 CNS it was 78%; in the assay with SF-295 CNS it was 88.8%; in the assay on SF-539 CNS, 103%; with UACC-257 melanoma it was 75.8%. In addition, in the assay on M14 melanoma, the growth was 62.6%.

On to `CN1CCN(c2cnc(C(=O)Nc3cc(F)cc4cccnc34)cn2)CC1`, for which the growth with NCI-H23 lung was 39.6%; in the assay on NCI-H226 lung it was 90.1%; in the assay with NCI-H322M lung, 83.9%; with HOP-62 NSCLC, 98.6%; with NCI-H460 lung, 103%; in the assay with HOP-92 NSCLC, 79.1%. Also, the growth was 22% in the assay with NCI-H522 lung; 92.4% with A549/ATCC NSCLC; 56% in the assay on 786-0 renal; 21.2% in the assay on COLO 205 colon; 72.3% with DU-145 prostate; 16.9% in the assay with K-562 leukemia. Moreover, the growth in the assay on MALME-3M melanoma is 42.2%; in the assay on MDA-MB-231 breast, 33.4%; in the assay on SF-268 CNS, 93.7%; in the assay with SF-295 CNS, 94.3%; in the assay on SF-539 CNS, 71.8%; in the assay on UACC-257 melanoma, 44.8%. Further, the growth in the assay with M14 melanoma is 51.4%.
